Experimental findings from the supplement of paper PMC12669032 are described below.

The subject of one assay is Roseburia intestinalis. The experiment in a line: growth AUC relative to DMSO control (median of replicates) (fraction); higher = more growth (less inhibition), active = hit call of the paper. The following applies: 20 µM; 24 h. The method, boiled down:
(§1)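 Each value is the median of three biological replicates, grown on separate days, of a gut bacterial monoculture incubated anaerobically at 37 °C in mGAM with 20 µM compound (1% DMSO). Cultures started at OD600 0.05 and were read at OD600 hourly for 24 h, with the minimum OD set to 0. Area under the growth curve was normalised to the plate median of solvent-only wells, or to row and column medians on the industrial chemical plate.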

In the next assay the test system is Streptococcus salivarius. The description is as above. The following applies: 20 µM; 24 h. The procedure, abridged:
as §1

Values without a mark were called inactive.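 Rule for the calls: active = AUC reduced over 20% with Padj below 0.05 in at least 2 of 3 replicates; inactive = otherwise.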

Consider `CCOC(=O)CC(SP(=S)(OC)OC)C(=O)OCC` (configuration not stated), for which the results for the “growth AUC” value in the assay on Roseburia intestinalis and in the assay with Streptococcus salivarius were 0.99 and 0.939, respectively.
In the same order, the values of `Cc1cc(Cl)ccc1O[C@H](C)C(=O)O` are 0.898 and 0.988.
In the same order, the values of `COc1cc(Cl)c(OC)cc1Cl` are 1.04 and 1.04.
In the same order, the values of `CCS(=O)(=O)c1nc2ccccn2c1S(=O)(=O)NC(=O)Nc1nc(OC)cc(OC)n1` are 1.01 and 1.03.
For `CS(=O)(=O)NC(=O)c1cc(Oc2ccc(C(F)(F)F)cc2Cl)ccc1[N+](=O)[O-]`, the “growth AUC” value is 0.966 with Roseburia intestinalis and 0.917 in the assay on Streptococcus salivarius.
Regarding `CCCCC(O)(Cn1cncn1)c1ccc(Cl)cc1Cl` (configuration not stated), the figures for the “growth AUC” value in the assay with Roseburia intestinalis and in the assay with Streptococcus salivarius were 1 and 0.991, respectively.
In the same order, the values of `CC(C)OC(=O)C(O)(c1ccc(Br)cc1)c1ccc(Br)cc1` are 1 and 0.962.
In the same order, the values of `O=NN(CCO)CCO` are 0.971 and 0.986.
In the same order, the values of `O=C(NC(=O)c1c(F)cccc1F)Nc1ccc(CO/N=C(\c2ccc(Cl)cc2)C2CC2)cc1` are 0.968 and 0.996.
In the case of `CC(C)OC(=O)Nc1cccc(Cl)c1`, the figures for the “growth AUC” value in the assay with Roseburia intestinalis and in the assay with Streptococcus salivarius were 0.906 and 0.981, respectively.
With `Oc1ccc(Cl)cc1Cl`, the “growth AUC” value in the assay with Roseburia intestinalis is 0.907; in the assay on Streptococcus salivarius, 0.901.
As to `CCCCN(CC)c1c([N+](=O)[O-])cc(C(F)(F)F)cc1[N+](=O)[O-]`, the “growth AUC” value with Roseburia intestinalis was 1.04; with Streptococcus salivarius, 1.03.
In the same order, the values of `COC(=O)C(C)Oc1ccc(Oc2ccc(Cl)cc2Cl)cc1` (configuration not stated) are 0.984 and 0.984.
As to `CCCC(Cn1cncn1)c1ccc(Cl)cc1Cl` (configuration not stated), the “growth AUC” value was 1.02 in the assay on Roseburia intestinalis and 0.915 with Streptococcus salivarius.
In the same order, the values of `CNC(=O)c1cc(C#N)cc(C)c1NC(=O)c1cc(Br)nn1-c1ncccc1Cl` are 0.961 and 1.04.
In the same order, the values of `CCC(C)n1c(=O)[nH]c(C)c(Br)c1=O` (configuration not stated) are 0.975 and 0.901.
In the same order, the values of `CCOP(=S)(OCC)OP(=S)(OCC)OCC` are 0.984 and 0.976.
Take `COc1cnc(OC)n2nc(NS(=O)(=O)c3c(OCC(F)F)cccc3C(F)(F)F)nc12`: the “growth AUC” value is 1.01 in the assay on Roseburia intestinalis and 0.959 with Streptococcus salivarius.
In the same order, the values of `Clc1c(Cl)c(Cl)c(Cl)c(Cl)c1Cl` are 1.01 and 0.999.
In the same order, the values of `O=[N+]([O-])c1c(Cl)c(Cl)c(Cl)c(Cl)c1Cl` are 0.993 and 1.
In the same order, the values of `COP(=S)(OC)SC(CC(=O)O)C(=O)O` (configuration not stated) are 1.02 and 1.03.
As to `O=C1C=C(N(Cc2ccc(Cl)nc2)CC(F)F)CO1`, the “growth AUC” value is 1.02 with Roseburia intestinalis and 0.979 in the assay with Streptococcus salivarius.
In the same order, the values of `CCOP(=O)(OCC)OCC` are 1.07 and 0.994.
In the same order, the values of `CN(C)C(CSC(N)=O)CSC(N)=O.Cl` are 1.07 and 1.
In the same order, the values of `Nc1ccc(Cc2ccc(N)c(Cl)c2)cc1Cl` are 1.1 and 1.09.
Take `CCOP(=S)(OCC)Oc1cnc2ccccc2n1`: the “growth AUC” value with Roseburia intestinalis was 0.99; in the assay on Streptococcus salivarius it was 0.954.
Regarding `C1=Cc2cccc3cccc1c23`, the “growth AUC” value is 0.987 in the assay on Roseburia intestinalis and 0.98 with Streptococcus salivarius.
Turning to `COC(=O)NS(=O)(=O)c1ccc(N)cc1`, the results for the “growth AUC” value in the assay with Roseburia intestinalis and with Streptococcus salivarius were 0.929 and 0.893, respectively.
In the same order, the values of `COc1cc(OC)nc(Oc2cccc(Oc3nc(OC)cc(OC)n3)c2C(=O)[O-])n1.[Na+]` are 1.06 and 1.01.
In the same order, the values of `O=S1(=O)OCC2C(CO1)C1(Cl)C(Cl)=C(Cl)C2(Cl)C1(Cl)Cl` (configuration not stated) are 0.915 and 0.991.
In the same order, the values of `Clc1cc(Cl)c(Cl)c(Cl)c1` are 0.91 and 0.968.
Turning to `COCC(C)N(C(=O)CCl)c1c(C)csc1C` (configuration not stated), the “growth AUC” value was 0.988 in the assay with Roseburia intestinalis and 0.868 in the assay with Streptococcus salivarius.
In the same order, the values of `CCN(CC)C(=S)[S-].O.O.O.[Na+]` are 0.894 and 1.03.
As for `Oc1ccc(Cl)cc1Cc1cc(Cl)ccc1O`, the entries for the “growth AUC” value with Roseburia intestinalis and with Streptococcus salivarius were 0.64 (active) and 0.445 (active), respectively.
In the same order, the values of `COC(=O)/C(C)=C/OP(=S)(OC)OC` are 0.981 and 1.01.
As to `COc1cc(OC)nc(NC(=O)NS(=O)(=O)c2cc(NC=O)ccc2C(=O)N(C)C)n1`, the figures for the “growth AUC” value with Roseburia intestinalis and in the assay on Streptococcus salivarius were 1.04 and 1.03, respectively.
